Results filed as inconclusive are left out. The source made the active and inactive calls. Rule for the calls: active = hit-call score of the fitted dose curve at least 0.9, where 1 is the maximum; inconclusive = response in the unintended direction; inactive = score below 0.9.
Assay: CCTE_Mundy_HCI_iCellGluta_NOG_NeuriteLength: CCTE's Neurite Outgrowth Assay in iCellGluta cells for Neurite Length, Mundy Lab (AID 2284318)
Experimental: CCTE_Mundy_HCI_iCellGluta_NOG is a multiplexed, cell-based-readout assay that uses iCell GlutaNeurons from FUJIFILM Cellular Dynamics, Inc. (FCDI), human glutamatergic enriched neurons derived from induced pluripotent stem (iPS) cells, with measurements taken at 50.33 hours after chemical dosing in a microplate: 96-well plate.CCTE_Mundy_HCI_iCellGluta_NOG_NeuriteLength is one of four components of the CCTE_Mundy_HCI_iCellGluta_NOG assay. It measures neurite outgrowth related to neurite length using High Content Imaging of fluorescently labelled markers.Data from the assay component CCTE_Mundy_HCI_iCellGluta_NOG_NeuriteLength was analyzed at the endpoint CCTE_Mundy_HCI_iCellGluta_NOG_NeuriteLength in the positive analysis fitting direction relative to DMSO as the negative control and baseline of activity. Using a type of morphology reporter, loss-of-signal activity can be used to understand developmental effects.
Exposure starts 2 hours post-plating by adding 10 ul of the working solution to 90 ul of media in the wells for a 1/10 dilution. Forty-eight hours after chemical treatment cells are fixed by direct addition of 100 ul of warm (37C) Dulbecco's phosphate buffered saline (DPBS) fixative solution containing 8% paraformaldehyde, 8% sucrose, and 0.1% of 3 mg/ml Hoechst 33342 into each well. Primary antibodies are prepared by dilution in Immunocytochemical Staining Buffer (ISB), 10X Dulbecco's PBS, 0.1% Saponin, 5% Bovine Serum Albumin, 0.5% NaN3 (Sodium Azide) and betaIII-tubulin (rabbit anti-betaIII-tubulin, 1:800) followed by Alexa Fluor-488 secondary (1:500) to label neuronal cell bodies and neurites. A Cellomics ArrayScan VTi HCS Reader is used for automated image acquisition and analysis of neurite outgrowth.
In the case of `CC(=O)[O-].[Tl+]`, the AC50 is reported as 2.79 µM (active).
For `CC1(C)[C@H](C=C(Cl)Cl)[C@H]1C(=O)OCc1c(F)c(F)cc(F)c1F`, the AC50 was 18.1 µM (active).
With `COP(=O)(OC)SCN1C(=O)c2ccccc2C1=O` the AC50 was 50.5 µM (active).
For `C#CCN(C)[C@H](C)Cc1ccccc1`, the outcome was “inactive”.
In the case of `[CH3][Hg][Cl]`, the AC50 is reported as 0.0763 µM (active).
For `CC1(C)[C@@H](C=C(Cl)Cl)[C@@H]1C(=O)O[C@@H](C#N)c1ccc(F)c(Oc2ccccc2)c1`, the outcome was “inactive”.
In the case of `CCOP(=O)(OCC)OC(Cl)C(Cl)(Cl)Cl` (stereo not given), the outcome is reported as “inactive”.
With `CC1(C)C(C=C(Cl)c2ccc(Cl)cc2)C1C(=O)OC(C#N)c1ccc(F)c(Oc2ccccc2)c1` (stereo not given) the AC50 was 67.3 µM (active).
For `CC1(C)C(C=C(Cl)Cl)C1C(=O)O[C@H](C#N)c1cccc(Oc2ccccc2)c1` (stereo not given in full), the outcome was “inactive”.
For `CCOP(=O)(OCC)SCSC(C)(C)C`, the AC50 was 9.83 µM (active).
With `CCOP(=O)(OCC)SCSCC` the AC50 was 49.8 µM (active).
In the case of `CCOP(=S)(OCC)SCS(=O)C(C)(C)C` (stereo not given), the outcome is reported as “inactive”.
With `Cn1nc(C(F)(F)F)c(CS(=O)(=O)C2=NOC(C)(C)C2)c1OC(F)F` the AC50 was 50 µM (active).
With `[Cd+2].[Cl-].[Cl-]` the AC50 was 10.8 µM (active).
With `CCOP(=O)(Oc1cnc(C(C)(C)C)nc1)OC(C)C` (stereo not given) the AC50 was 28.8 µM (active).

Reference: PubChem BioAssay (EPA / NIEHS)
